Each structure is given as a SMILES string. Out of some 360,000 compounds screened, about 17,000 (4.7%) were called active. Inconclusive results (about 5%) are left out. Cut-off read from the data, not from the text of the source: active = activity change below about -50%; inconclusive = mostly about -30% to -49%; inactive = weaker than that. For the sample, actives were picked, then their nearest neighbours and some compounds at random.
% is set by controls: 0 for no effect and ±100 for the full control effect.

The test is described as follows: qHTS for Inhibitors of Inflammasome Signaling: IL-1-beta AlphaLISA Primary Screen. The conditions noted are these: THP-1 LPS/ATP IL-1B secretion, 16 h; at 57.5 µM, hits give low values. In a few lines:
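Secreted IL-1B measured by AlphaLISA bead assay after 16 h compound exposure of THP-1 cells; compounds (final up to 57.5 uM) added 1 h before LPS (250 ng/mL) and ATP (1.25 mM) stimulation; lower signal means less secretion.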
(In general: In qHTS, concentration-response curves come from the screen itself.)
As to `OC[C@@H]1CN(Cc2cccs2)C[C@H](n2cnc3c(NC4CCCC4)ncnc32)O1`, the activity change is -3.1% (inactive).

For `COc1ccc(S(=O)(=O)NC(=O)C2(C)CCN2C(=O)c2ccccc2CCc2ccccc2)cc1` (configuration not stated), the activity change was 22.1% (inactive). With `COC(=O)[C@]12CCCCC=C1N(CCC1=CCCCC1)C(=O)[C@H](CC(=O)NCC1CCCCC1)C2` the figure was -28.6% (inactive); with `N#Cc1nc(Cc2cccc3ccccc23)oc1NCc1ccc2c(c1)OCO2`, -53.4% (active). For `Cc1ccccc1-n1c(SCC(=O)NCc2cccs2)nnc1-c1ccncc1` the value was -2.89% (inactive). For the molecule `N#C/C(=C\c1ccc(-c2cccc([N+](=O)[O-])c2)o1)C(=O)NCCN1CCOCC1`, the activity change was -79.4% (active). Turning to `COCc1ccc(C(=O)N2CCc3c([nH]c4ccccc34)C2c2ccccn2)s1` (configuration not stated), the activity change is -55.4% (active). For `CNc1ccc(NC(C)=O)cc1[N+](=O)[O-]` the value was -5% (inactive). As for `COc1cccc(/C=C/c2ccc3ccccc3n2)c1OC(C)=O`, the activity change was -103% (active). For `Cc1c(CN2CC[C@@H](N3CCN(c4ccccn4)CC3)[C@H](O)C2)[nH]c2ccc(F)cc12` the value was -50.8% (active). For `CCCC/C(C)=N/NC(=O)NC1CCCCC1` the value was 14.3% (inactive); for `O=C(Nc1cccc2c1CCCC2)C1CCN(C(=O)NC2CCCCC2)CC1`, 15.3% (inactive). `O=C(NC1CCCCC1)c1ccc(CNc2c(N3CCOCC3)c(=O)c2=O)cc1`: the activity change is -13.2% (inactive).

For the molecule `C/C(=N/Nc1nc(-c2ccccc2)c(CC(=O)O)s1)c1ccccc1`, the activity change was -6.09% (inactive).

As for `[O-][n+]1onc2c1CCc1[nH]c(-c3ccccc3)nc1-2`, the activity change was -66.3% (active). For `CNC[C@H]1OCc2cnnn2CCCC(=O)N([C@H](C)CO)C[C@@H]1C`, the activity change was -6.3% (inactive).

In the case of `CCC(C)C1(C2CCCC2)NC(=O)NC1=O` (configuration not stated), the activity change is -5.19% (inactive). With `CC(=O)Nc1ccc(NC(=O)COc2ccc(S(=O)(=O)NC(C)c3ccccc3)cc2)cc1` (configuration not stated), the activity change was 18.3% (inactive). With `COC(=O)CCc1sc(Nc2ccc(Br)cc2)nc1-c1ccc(OC)cc1` the figure was -13.7% (inactive); with `Cc1cccc(CC2(O)C(=O)Nc3ccccc32)n1` (configuration not stated), 12.5% (inactive). For `CC1=CC(C)(C)Nc2ccc(OC(=O)CN3C(=O)C4CCCCC4C3=O)cc21` (configuration not stated) the value was -97.6% (active); for `O=C(c1ccccc1)N1CCN(c2cc(-c3ccccc3)nc3cc(-c4cccc(Cl)c4)nn23)CC1`, 15.2% (inactive); for `Cc1c(C(=O)N2CCCc3ccccc32)oc2ccccc12`, 3.03% (inactive). `COc1ccc(-c2cc3ncccc3cn2)cc1`: the activity change is 15.7% (inactive). Turning to `O=C(NCC(=O)N1CCN(c2ccccc2F)CC1)c1cccs1`, the activity change is 16.6% (inactive). With `C=C(C)COc1ccc(-c2ncncc2-c2ccc(OC)cc2)c(O)c1` the figure was -58.4% (active). `CN(C)c1ccc(C(CC(=O)O)C(=O)O)cc1` (configuration not stated): the activity change is 15% (inactive).

On to `Cc1ccc(-c2nn(-c3cccc(F)c3)cc2CNCCc2ccncc2)o1`, for which the activity change was -77.5% (active). `O=C(Cn1ccc2cc(S(=O)(=O)N3CCCC3)ccc21)NCc1ccccc1`: the activity change is 14.2% (inactive). With `c1ccc(-n2nnnc2-c2cccnc2)cc1` the figure was -6.19% (inactive); with `Cc1nn(-c2ccccc2)c(Cl)c1/C=N/NC(=O)c1nn(C)cc1[N+](=O)[O-]`, -65.7% (active); with `CC1=C(C(=O)N(C)C)CC(CC(=O)NCCN2CCOCC2)C(=O)N1Cc1ccccc1` (configuration not stated), 17.7% (inactive). For `CCOC(=O)C1=C(COC(=O)[C@H](C)NS(=O)(=O)c2ccccc2F)NC(=O)NC1C` (some centres not stated) the value was -51.3% (active); for `CC(=O)c1c(C)[nH]c(C(=O)OCC(=O)Nc2c(C)n(C)n(-c3ccccc3)c2=O)c1C`, 30.6% (inactive); for `O=C(OCC(=O)N1CCCCCC1)c1cccc(Cl)c1Cl`, 9.58% (inactive). With `COc1ccc(NS(=O)(=O)c2cccc(C(=O)NCCc3ccc(S(N)(=O)=O)cc3)c2)cc1` the figure was 6.56% (inactive). With `CC(Sc1nncn1C)C(=O)NCCC1=CCCCC1` (configuration not stated), the activity change is 1.27% (inactive). For `COc1cc(C2c3cc4c(cc3C(O)C3COC(=O)C23)OCO4)cc(OC)c1OC` (configuration not stated) the value was -3.2% (inactive); for `O=C(OCc1ccccc1)N1CCC2CC1c1ccc(-c3ccc4c(c3)OCO4)cc12` (configuration not stated), 20% (inactive).

As to `O=S1(=O)CC(N2CCN(CCO)CC2)CN1Cc1cn(Cc2cccc(Cl)c2)nn1` (configuration not stated), the activity change is 13.7% (inactive). Consider `COCCNc1ncnc2c1ncn2[C@H]1CN(CCN2CCOCC2)C[C@@H](CO)O1`, for which the activity change was 1.62% (inactive). With `CCCCCNC(=O)C1c2ccccc2Oc2ccccc21` the figure was -3.75% (inactive); with `CCCCN(CCCC)C(=O)CCS(=O)(=O)c1ccc2c(c1)n(C)c(=O)c(=O)n2C`, 7.06% (inactive); with `CN(Cc1ccc(C(F)(F)F)cc1)C(=O)[C@H]1O[C@@H](n2cnc3c(N)ncnc32)[C@H](O)[C@@H]1O`, -14.1% (inactive).

`CC1CCN(c2nc3c(c(=O)[nH]c(=O)n3C)n2CCCc2ccccc2)CC1`: the activity change is 14.1% (inactive). With `O=C1CCCC2=C1C(c1cccs1)CC(=O)N2c1ccc(F)cc1` (configuration not stated) the figure was 20.1% (inactive). For `CCOCCCNC(=O)C(NC(=O)Cc1c[nH]c2ccccc12)c1ccc(OC)cc1` (configuration not stated) the value was 10.6% (inactive); for `COc1cccc(NC(=O)COC(=O)/C=C/c2ccco2)c1`, 19.5% (inactive); for `OC(c1ccccc1)c1nc(-c2cnc3ccccc3c2)cs1` (configuration not stated), 32.8% (inactive). For `O=C(NC(=O)c1cc(OCC(F)(F)F)ccc1OCC(F)(F)F)Nc1ccccc1` the value was -63.5% (active); for `COc1cc(NC(=O)C2=C(C)OCCS2)c(Cl)cc1C(=O)NCCCN1CCCC(C)C1` (configuration not stated), -28.6% (inactive); for `OC(COc1ccc(Br)cc1)CN1CCCC1` (configuration not stated), -27.2% (inactive). On to `COCCCNC(=O)CN1C(=O)CSc2ccc(S(=O)(=O)N3CCOCC3)cc21`, for which the activity change is -5.17% (inactive). For the molecule `C=CCC[C@@H](Cc1ccc(F)cc1)C(=O)O[C@H](CNC(=O)[C@H](CC=C)CC(=O)N(CCO)Cc1ccccc1)c1ccccc1`, the activity change is -58.8% (active). Regarding `O=C1C2C3C=CC(C3)C2C(=O)N1c1ccc(-c2nc3ccccc3c(=O)o2)cc1` (configuration not stated), the activity change is -10.4% (inactive). For the molecule `COC(=O)N(NC(=O)C(O)(C(C)C)C(C)C)c1ccccc1`, the activity change is 12.9% (inactive). Consider `O=C(Cn1cc(C(=O)C2CC2)c2ccccc21)Nc1ccccc1Cl`, for which the activity change was -2.81% (inactive). Consider `COc1ccc(NC(=O)C2(C)Cc3c(-c4ccc(C(N)=O)cc4)ccnc3O2)cc1` (configuration not stated), for which the activity change was 0% (inactive).

Consider `CC1(C)CC(=O)C=C(c2ccc(COC(=O)c3cc(F)cc(F)c3)cc2)C1=O`, for which the activity change is 16.9% (inactive). With `Cn1nc(-c2ccccc2)c2cc([N+](=O)[O-])ccc21` the figure was -13.7% (inactive); with `C[C@H]1Cn2cnc(C(=O)N[C@H](C)c3ccccc3)c2C(=O)N1`, 56.9% (inactive); with `CC(=O)c1cccc(NC(=O)COc2ccc(S(=O)(=O)N3CCOCC3)cc2)c1`, -9.57% (inactive). With `COc1ccc(NC(=O)C(=O)NCC(=O)Nc2cccc(C(F)(F)F)c2)cc1` the figure was 10.7% (inactive). Take `OC(c1cc(Cl)cc(Cl)c1)c1ncc(-c2ccccc2C(F)(F)F)[nH]1` (configuration not stated): the activity change is -7.73% (inactive). With `CC(C)(C)c1nnc2sc(SCC(O)=C(C#N)c3nc4ccccc4[nH]3)nn2c1=O`, the activity change was 20.2% (inactive).

As for `Cn1c(CCNS(=O)(=O)c2ccc(F)cc2)nnc1SCc1cccnc1`, the activity change is 22.3% (inactive). With `COc1ccc(N(C)S(=O)(=O)c2ccc3c(c2)CC(C)N3C(=O)C2CC2)c(OC)c1` (configuration not stated), the activity change was -63.4% (active). With `CCc1nc2c(OCCOc3ccccc3)cccn2c1N(C)C(=O)c1ccc(OC)cc1` the figure was -0.0267% (inactive); with `COc1ccc(NC(=O)CN2C(=O)NC(C)(c3ccccc3)C2=O)cn1` (configuration not stated), 12.7% (inactive). For `COc1cccc(-c2cnc(C(O)c3ccccc3OC)[nH]2)c1` (configuration not stated), the activity change is 26.3% (inactive). With `COc1ccc2cc(C(=O)O)n(CC(=O)c3ccccc3)c2c1` the figure was 0% (inactive); with `c1ccc(-c2nnc(N3CCOCC3)c3ccccc23)cc1`, -6.84% (inactive); with `Cc1ccc(CNC(=O)Nc2nnc([C@H]3C[C@H](O)[C@@H](CO)O3)s2)cc1`, 3.84% (inactive). With `CC(=O)Nc1ccccc1OC(=O)N1CCOCC1` the figure was 4.54% (inactive). As to `CSc1nnc(NC(=O)c2nc(S(=O)(=O)Cc3ccc(C)cc3)ncc2Cl)s1`, the activity change is -105% (active). On to `CC1(C(=O)NCc2ccccc2)CSCC(=O)N1CCCN1CCOCC1` (configuration not stated), for which the activity change was 16.7% (inactive). With `Cc1cc(C)c(NC(=O)c2oc3ccccc3c2COc2ccccc2)c(C)c1` the figure was -17.8% (inactive). With `CSCCC(NC(=O)COc1ccccc1)C(=O)OCc1ccc(Cl)cc1` (configuration not stated) the figure was 6.8% (inactive). In the case of `CCCCNC(=O)c1nc(C2CCN(S(=O)(=O)c3ccc(F)c(F)c3)CC2)oc1-c1cccc(C(F)(F)F)c1`, the activity change was 11.8% (inactive). With `Cc1ccc(S(=O)(=O)NNC(=O)/C=C/c2cccc(F)c2)cc1` the figure was -11.4% (inactive); with `CCC(NC(=O)C1CCCC1)c1ccc(C)cc1` (configuration not stated), 31.4% (inactive); with `N#CCCN(C(=S)Nc1ccc(Cl)c(Cl)c1)C1CCCCC1`, -17.1% (inactive). Take `CCCCN(C=O)c1c(CC)nc2c(OCCC3CCCCC3)cccn12`: the activity change is -56.6% (active). `COc1cc(/C=C/C(=O)N2c3ccccc3Sc3ccc(C(F)(F)F)cc32)cc(OC)c1OC`: the activity change was -1.9% (inactive).

`Cc1cccc(-n2c(SCC(N)=O)nc3c(c2=O)C2(CCCCC2)Cc2ccccc2-3)c1`: the activity change was -72.3% (active). As for `COc1cc2c(C(=O)N3CCN(C)CC3)c(CSc3ccccc3)n(C)c2cc1Br`, the activity change was -60.2% (active).

With `CCOc1ccccc1Oc1cn[nH]c1-c1ccc(OC)cc1O`, the activity change is 18.7% (inactive).

As to `C=CCc1cc(C)ccc1OCCCn1ccnc1`, the activity change was -24.1% (inactive). Consider `CC(C)NC(=O)c1ccccc1S(=O)c1ccccc1C#N` (configuration not stated), for which the activity change was -0.788% (inactive).

Regarding `Cc1cc(C)c(NC(=O)C[N+](C)(C)CC(O)COc2cccc3ccccc23)c(C)c1` (configuration not stated), the activity change was -86% (active). For `COc1ccc(-c2cc(C(=O)N/N=C/c3cccnc3)c3ccccc3n2)c(OC)c1` the value was -5.72% (inactive). With `COc1cccc(OC)c1C(=O)Nc1ccc2c(c1)n(C)c(=O)n2C` the figure was 0% (inactive).

The values are drawn from PubChem BioAssay AID743279 (National Center for Advancing Translational Sciences (NCATS), 2014).
